# According to article PMC7862700, “An all-to-all approach to the identification of sequence-specific readers for epigenetic DNA modifications on cytosine”:
# Columns and labels:
# Assay in all cases: DAPPL (digital affinity profiling via proximity ligation, sequencing); 10 mM Tris-HCl pH 7.5, 50 mM NaCl, 1 mM DTT, 4% glycerol, room temperature, 30 min; GST-TFs on glutathione beads, 16-mer random dsDNA library, 0.1% formaldehyde crosslink after washing; high values mean tight binding
# Settings in all cases: protein: recombinant; tags: N-terminal GST; dsDNA, one strand shown
# FLI1 = molecular target: T1, FLI1 (Homo sapiens, UniProt Q01543 1-452)
# T1 sequence: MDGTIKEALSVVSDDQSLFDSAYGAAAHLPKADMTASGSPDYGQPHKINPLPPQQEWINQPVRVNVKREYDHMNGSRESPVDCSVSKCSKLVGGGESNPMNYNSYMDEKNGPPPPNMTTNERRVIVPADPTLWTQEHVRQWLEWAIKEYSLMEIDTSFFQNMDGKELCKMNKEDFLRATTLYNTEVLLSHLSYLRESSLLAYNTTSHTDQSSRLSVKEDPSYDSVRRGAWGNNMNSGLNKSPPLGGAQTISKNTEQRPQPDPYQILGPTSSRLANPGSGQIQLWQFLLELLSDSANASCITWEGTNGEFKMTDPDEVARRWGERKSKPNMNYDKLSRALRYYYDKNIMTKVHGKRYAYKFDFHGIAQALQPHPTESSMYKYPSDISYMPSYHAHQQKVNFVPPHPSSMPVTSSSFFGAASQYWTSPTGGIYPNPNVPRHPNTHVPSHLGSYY
# Summary of the method: (§1)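 Binding signal is defined as a hexamer's read frequency for one factor over its frequency for the tag-only sample. To obtain reads, GST-fused human transcription factors were expressed in yeast, captured on glutathione beads, barcoded with DNA and pooled with that sample. Pools met 200 nmole of a 16-mer random double-stranded DNA library in Tris/NaCl/DTT/glycerol buffer for 30 min at room temperature before washing, 0.1% formaldehyde crosslinking, proximity ligation (BsaI/T4 ligase, 1 h, 37 °C), PCR and Illumina NextSeq500 sequencing.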
# ELK1 = molecular target: T2, ELK1 (Homo sapiens, UniProt P19419 1-428)
# T2 sequence: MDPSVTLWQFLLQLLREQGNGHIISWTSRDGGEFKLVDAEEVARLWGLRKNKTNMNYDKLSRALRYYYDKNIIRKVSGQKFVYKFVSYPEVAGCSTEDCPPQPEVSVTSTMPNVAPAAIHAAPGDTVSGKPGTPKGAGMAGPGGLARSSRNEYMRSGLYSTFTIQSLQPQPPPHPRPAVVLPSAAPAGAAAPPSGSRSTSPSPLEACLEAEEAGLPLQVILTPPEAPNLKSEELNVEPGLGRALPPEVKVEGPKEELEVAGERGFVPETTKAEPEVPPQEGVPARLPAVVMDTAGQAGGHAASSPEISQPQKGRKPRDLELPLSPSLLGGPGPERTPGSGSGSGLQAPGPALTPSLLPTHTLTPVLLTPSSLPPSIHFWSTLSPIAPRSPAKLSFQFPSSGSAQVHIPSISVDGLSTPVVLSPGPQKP
# Summary of the method: as §1
# ELF1 = ELF1 (Homo sapiens, UniProt P32519 1-619)
# Sequence of ELF1 (P32519 whole entry): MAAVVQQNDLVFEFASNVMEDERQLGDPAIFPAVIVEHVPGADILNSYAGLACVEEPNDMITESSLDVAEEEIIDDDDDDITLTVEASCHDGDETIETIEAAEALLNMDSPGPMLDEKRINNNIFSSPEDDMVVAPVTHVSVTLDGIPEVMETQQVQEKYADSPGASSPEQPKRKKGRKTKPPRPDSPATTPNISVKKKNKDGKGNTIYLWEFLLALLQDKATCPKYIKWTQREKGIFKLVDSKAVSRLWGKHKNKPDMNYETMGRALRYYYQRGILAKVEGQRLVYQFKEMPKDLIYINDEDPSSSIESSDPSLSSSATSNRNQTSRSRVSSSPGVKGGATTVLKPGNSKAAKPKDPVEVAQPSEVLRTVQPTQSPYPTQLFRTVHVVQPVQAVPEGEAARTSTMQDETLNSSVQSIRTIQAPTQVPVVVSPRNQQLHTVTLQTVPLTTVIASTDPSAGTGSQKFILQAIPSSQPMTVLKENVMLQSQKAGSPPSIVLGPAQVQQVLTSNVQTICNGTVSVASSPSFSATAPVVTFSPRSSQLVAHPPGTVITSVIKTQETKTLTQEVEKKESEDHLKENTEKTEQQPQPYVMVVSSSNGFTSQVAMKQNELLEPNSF
# Summary of the method: as §1
# EHF = molecular target: T3, EHF (Homo sapiens, UniProt Q9NZC4 1-300)
# T3 sequence: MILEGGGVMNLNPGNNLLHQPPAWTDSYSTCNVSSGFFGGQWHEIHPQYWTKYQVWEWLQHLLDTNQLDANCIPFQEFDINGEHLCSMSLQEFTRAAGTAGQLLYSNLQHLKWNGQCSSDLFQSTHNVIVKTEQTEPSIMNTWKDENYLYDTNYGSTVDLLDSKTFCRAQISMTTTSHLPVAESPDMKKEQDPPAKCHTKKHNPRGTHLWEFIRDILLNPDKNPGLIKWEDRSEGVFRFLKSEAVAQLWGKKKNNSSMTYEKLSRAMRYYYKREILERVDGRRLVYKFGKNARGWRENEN
# Summary of the method: as §1
# SPI1 = SPI1 (Homo sapiens, UniProt P17947 1-270)
# Summary of the method: as §1
# ELF4 = ELF4 (Homo sapiens, UniProt Q99607 1-663)
# Sequence of ELF4 (Q99607 whole entry): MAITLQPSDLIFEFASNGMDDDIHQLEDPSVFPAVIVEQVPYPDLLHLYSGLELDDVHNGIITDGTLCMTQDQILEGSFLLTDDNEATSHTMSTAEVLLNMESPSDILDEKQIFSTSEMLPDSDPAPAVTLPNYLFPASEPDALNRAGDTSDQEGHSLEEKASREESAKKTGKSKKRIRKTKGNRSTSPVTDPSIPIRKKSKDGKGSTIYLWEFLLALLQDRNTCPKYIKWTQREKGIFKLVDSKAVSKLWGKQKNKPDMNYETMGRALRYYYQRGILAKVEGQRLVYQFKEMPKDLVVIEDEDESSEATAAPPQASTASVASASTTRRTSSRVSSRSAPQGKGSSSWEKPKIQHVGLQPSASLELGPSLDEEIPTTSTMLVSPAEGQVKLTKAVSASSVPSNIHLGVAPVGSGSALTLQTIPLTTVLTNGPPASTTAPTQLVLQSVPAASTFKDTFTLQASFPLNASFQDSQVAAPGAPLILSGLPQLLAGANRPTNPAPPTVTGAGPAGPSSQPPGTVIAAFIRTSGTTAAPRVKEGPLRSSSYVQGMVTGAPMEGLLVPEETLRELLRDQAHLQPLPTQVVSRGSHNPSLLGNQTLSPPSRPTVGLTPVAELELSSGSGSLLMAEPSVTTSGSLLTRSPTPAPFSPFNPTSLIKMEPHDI
# Summary of the method: as §1
# ELF3 = molecular target: T4, ELF3 (Homo sapiens, UniProt P78545 1-371)
# T4 sequence: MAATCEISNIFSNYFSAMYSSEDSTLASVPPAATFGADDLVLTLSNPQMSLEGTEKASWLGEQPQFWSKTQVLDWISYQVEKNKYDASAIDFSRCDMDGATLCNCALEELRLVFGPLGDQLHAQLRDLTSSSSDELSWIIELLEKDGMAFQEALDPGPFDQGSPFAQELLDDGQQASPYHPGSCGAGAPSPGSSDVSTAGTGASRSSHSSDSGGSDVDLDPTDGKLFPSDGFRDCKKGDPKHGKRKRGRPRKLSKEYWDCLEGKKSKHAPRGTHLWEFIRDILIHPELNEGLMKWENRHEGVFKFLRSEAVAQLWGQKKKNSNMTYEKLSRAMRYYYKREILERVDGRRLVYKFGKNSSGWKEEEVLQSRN
# Summary of the method: as §1
# CRX = CRX (Homo sapiens, UniProt O43186 1-299)
# Sequence of CRX (O43186 whole entry): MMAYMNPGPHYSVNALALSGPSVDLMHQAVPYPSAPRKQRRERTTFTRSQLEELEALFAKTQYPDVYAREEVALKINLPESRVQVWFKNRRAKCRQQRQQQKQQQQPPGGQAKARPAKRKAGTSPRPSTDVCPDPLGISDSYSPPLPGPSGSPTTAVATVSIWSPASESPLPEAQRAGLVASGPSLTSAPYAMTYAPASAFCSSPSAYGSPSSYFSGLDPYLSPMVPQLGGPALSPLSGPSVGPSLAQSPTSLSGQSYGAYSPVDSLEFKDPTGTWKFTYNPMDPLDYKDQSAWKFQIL
# Summary of the method: as §1
# ETV1 = ETV1 (Homo sapiens, UniProt P50549 1-477)
# Sequence of ETV1 (P50549 whole entry): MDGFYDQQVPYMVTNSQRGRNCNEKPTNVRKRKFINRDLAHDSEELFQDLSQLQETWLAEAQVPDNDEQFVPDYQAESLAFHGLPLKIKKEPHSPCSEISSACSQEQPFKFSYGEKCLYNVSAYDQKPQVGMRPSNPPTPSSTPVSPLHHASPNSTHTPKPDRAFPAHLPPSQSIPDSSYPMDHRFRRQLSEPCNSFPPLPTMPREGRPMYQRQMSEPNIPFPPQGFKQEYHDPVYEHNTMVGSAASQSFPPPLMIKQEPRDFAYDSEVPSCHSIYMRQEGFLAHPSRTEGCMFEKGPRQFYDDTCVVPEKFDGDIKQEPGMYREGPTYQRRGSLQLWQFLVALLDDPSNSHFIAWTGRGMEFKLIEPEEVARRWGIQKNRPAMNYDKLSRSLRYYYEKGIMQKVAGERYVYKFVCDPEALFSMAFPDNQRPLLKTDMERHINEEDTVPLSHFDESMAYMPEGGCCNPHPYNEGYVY
# Summary of the method: as §1
# ERF = molecular target: T5, ERF (Homo sapiens, UniProt P50548 1-548)
# T5 sequence: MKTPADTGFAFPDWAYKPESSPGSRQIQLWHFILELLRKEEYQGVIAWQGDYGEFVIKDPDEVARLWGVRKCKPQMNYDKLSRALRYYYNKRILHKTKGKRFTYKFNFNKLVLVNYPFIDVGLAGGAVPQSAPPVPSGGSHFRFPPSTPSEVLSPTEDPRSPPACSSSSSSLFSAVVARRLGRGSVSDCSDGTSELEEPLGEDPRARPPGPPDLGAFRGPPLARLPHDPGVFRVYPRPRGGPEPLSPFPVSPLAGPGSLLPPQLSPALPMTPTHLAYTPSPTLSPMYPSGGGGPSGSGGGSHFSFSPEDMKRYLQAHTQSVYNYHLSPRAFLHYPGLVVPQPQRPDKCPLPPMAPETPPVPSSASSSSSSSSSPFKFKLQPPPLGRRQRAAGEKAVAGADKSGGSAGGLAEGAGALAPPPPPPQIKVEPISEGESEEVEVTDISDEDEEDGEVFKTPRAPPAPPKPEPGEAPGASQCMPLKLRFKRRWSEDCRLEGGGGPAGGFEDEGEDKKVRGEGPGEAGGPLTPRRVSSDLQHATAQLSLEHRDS
# Summary of the method: as §1
# ETS2 = molecular target: T6, ETS2 (Homo sapiens, UniProt P15036 1-469)
# T6 sequence: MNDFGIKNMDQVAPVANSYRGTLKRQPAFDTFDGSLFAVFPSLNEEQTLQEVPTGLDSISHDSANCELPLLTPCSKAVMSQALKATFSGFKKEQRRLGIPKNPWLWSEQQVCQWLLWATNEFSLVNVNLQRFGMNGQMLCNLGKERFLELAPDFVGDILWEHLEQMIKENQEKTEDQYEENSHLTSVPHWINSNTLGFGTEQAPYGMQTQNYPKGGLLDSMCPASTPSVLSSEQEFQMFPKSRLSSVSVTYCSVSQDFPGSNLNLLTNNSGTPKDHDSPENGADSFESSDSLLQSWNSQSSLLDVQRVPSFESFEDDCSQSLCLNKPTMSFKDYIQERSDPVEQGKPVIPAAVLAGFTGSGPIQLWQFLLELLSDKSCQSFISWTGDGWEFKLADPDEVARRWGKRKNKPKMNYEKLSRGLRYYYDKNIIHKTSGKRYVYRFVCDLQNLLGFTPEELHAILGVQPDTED
# Summary of the method: as §1
# SPDEF = molecular target: T7, SPDEF (Homo sapiens, UniProt O95238 1-335)
# T7 sequence: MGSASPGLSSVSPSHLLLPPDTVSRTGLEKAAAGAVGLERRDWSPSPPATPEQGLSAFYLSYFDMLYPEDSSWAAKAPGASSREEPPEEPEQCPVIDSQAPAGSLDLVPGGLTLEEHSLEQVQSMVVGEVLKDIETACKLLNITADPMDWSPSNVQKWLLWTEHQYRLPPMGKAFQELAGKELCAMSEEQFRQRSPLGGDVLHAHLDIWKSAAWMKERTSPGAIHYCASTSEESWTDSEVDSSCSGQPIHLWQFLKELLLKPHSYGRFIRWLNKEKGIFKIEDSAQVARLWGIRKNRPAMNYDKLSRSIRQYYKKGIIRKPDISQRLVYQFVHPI
# Summary of the method: as §1
# ETV7 = molecular target: T8, ETV7 (Homo sapiens, UniProt Q9Y603 1-341)
# T8 sequence: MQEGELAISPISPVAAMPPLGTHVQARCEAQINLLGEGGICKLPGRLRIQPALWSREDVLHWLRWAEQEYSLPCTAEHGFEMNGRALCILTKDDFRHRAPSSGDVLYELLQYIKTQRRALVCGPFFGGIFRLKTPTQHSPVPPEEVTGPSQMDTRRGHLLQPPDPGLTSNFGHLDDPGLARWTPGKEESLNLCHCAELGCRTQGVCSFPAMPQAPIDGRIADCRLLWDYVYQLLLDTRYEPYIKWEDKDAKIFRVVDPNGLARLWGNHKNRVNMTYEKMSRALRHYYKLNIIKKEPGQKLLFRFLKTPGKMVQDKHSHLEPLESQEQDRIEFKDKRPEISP
# Summary of the method: as §1
# SPIB = SPIB (Homo sapiens, UniProt Q01892 1-262)
# Sequence of SPIB (Q01892 whole entry): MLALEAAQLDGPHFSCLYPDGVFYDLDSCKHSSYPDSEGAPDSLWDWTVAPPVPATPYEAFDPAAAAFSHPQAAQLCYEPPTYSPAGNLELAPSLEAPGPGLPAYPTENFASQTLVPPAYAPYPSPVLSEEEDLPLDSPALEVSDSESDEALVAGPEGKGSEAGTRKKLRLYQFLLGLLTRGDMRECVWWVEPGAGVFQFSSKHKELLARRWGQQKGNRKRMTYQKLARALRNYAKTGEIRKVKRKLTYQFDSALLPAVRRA
# Summary of the method: as §1
# ELK3 = molecular target: T9, ELK3 (Homo sapiens, UniProt P41970 1-407)
# T9 sequence: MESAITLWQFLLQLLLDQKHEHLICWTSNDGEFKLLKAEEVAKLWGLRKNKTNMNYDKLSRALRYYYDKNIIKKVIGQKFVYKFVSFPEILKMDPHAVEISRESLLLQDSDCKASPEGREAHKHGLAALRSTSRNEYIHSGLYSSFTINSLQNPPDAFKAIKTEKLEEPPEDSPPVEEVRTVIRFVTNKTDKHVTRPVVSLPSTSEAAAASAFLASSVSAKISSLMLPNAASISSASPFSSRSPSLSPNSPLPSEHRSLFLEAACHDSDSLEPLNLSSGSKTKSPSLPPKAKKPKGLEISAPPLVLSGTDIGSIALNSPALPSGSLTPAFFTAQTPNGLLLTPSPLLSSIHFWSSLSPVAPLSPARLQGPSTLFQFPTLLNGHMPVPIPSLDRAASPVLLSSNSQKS
# Summary of the method: as §1
Sequence,binding signal (FLI1),binding signal (ELK1),binding signal (ELF1),binding signal (EHF),binding signal (SPI1),binding signal (ELF4),binding signal (ELF3),binding signal (CRX),binding signal (ETV1),binding signal (ERF),binding signal (ETS2),binding signal (SPDEF),binding signal (ETV7),binding signal (SPIB),binding signal (ELK3)
ATTGAG,"1.08 fold enrichment (6-mer frequency, TF over GST control)","1.12 fold enrichment (6-mer frequency, TF over GST control)","1 fold enrichment (6-mer frequency, TF over GST control)","1.01 fold enrichment (6-mer frequency, TF over GST control)","1 fold enrichment (6-mer frequency, TF over GST control)","1.05 fold enrichment (6-mer frequency, TF over GST control)","1 fold enrichment (6-mer frequency, TF over GST control)","1.11 fold enrichment (6-mer frequency, TF over GST control)","1.01 fold enrichment (6-mer frequency, TF over GST control)","1.02 fold enrichment (6-mer frequency, TF over GST control)","1 fold enrichment (6-mer frequency, TF over GST control)","1.01 fold enrichment (6-mer frequency, TF over GST control)","1.08 fold enrichment (6-mer frequency, TF over GST control)",–,–
CAAAGT,"1.01 fold enrichment (6-mer frequency, TF over GST control)",–,"1.03 fold enrichment (6-mer frequency, TF over GST control)",–,–,"1.03 fold enrichment (6-mer frequency, TF over GST control)",–,–,–,–,–,–,"1 fold enrichment (6-mer frequency, TF over GST control)","1.04 fold enrichment (6-mer frequency, TF over GST control)","1.06 fold enrichment (6-mer frequency, TF over GST control)"
